Measurements as given in the supplement of paper PMC10849652.
Targets with a hit are over-represented here; the source holds about 7,900 in all. About 0.6% of all pairs of compound and target were hits.

The targets below were run with Cc1ccc(C(=O)N(CCCN)[C@@H](c2nc3cc(Cl)ccc3c(=O)n2Cc2ccccc2)C(C)C)cc1 [ispinesib] (assay: log2 fold change, soluble protein after heating vs DMSO (PISA); higher = thermal stabilisation; K562 cells, 10 uM, 30 min; active = over 0.2 and 3.5 SD of the protein, either way, in both replicates (recomputed)).
How it was run: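 K562 cells at 2×10^6 cells/mL were exposed to 10 μM compound for 30 min, then aliquots were heated for 3 min across 48°C-58°C, pooled, and extracted in PBS containing 0.5% NP-40 at 4°C. The supernatant after 21,000xg for 90 min was taken as soluble protein and measured by TMTpro 16plex LC-MS/MS with channel sums equalised. Thermal stability is reported relative to control samples, with values from duplicates. Fold changes are given on a log2 scale.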

Chain of UniProt Q15111 (Q15111 whole entry, looked up): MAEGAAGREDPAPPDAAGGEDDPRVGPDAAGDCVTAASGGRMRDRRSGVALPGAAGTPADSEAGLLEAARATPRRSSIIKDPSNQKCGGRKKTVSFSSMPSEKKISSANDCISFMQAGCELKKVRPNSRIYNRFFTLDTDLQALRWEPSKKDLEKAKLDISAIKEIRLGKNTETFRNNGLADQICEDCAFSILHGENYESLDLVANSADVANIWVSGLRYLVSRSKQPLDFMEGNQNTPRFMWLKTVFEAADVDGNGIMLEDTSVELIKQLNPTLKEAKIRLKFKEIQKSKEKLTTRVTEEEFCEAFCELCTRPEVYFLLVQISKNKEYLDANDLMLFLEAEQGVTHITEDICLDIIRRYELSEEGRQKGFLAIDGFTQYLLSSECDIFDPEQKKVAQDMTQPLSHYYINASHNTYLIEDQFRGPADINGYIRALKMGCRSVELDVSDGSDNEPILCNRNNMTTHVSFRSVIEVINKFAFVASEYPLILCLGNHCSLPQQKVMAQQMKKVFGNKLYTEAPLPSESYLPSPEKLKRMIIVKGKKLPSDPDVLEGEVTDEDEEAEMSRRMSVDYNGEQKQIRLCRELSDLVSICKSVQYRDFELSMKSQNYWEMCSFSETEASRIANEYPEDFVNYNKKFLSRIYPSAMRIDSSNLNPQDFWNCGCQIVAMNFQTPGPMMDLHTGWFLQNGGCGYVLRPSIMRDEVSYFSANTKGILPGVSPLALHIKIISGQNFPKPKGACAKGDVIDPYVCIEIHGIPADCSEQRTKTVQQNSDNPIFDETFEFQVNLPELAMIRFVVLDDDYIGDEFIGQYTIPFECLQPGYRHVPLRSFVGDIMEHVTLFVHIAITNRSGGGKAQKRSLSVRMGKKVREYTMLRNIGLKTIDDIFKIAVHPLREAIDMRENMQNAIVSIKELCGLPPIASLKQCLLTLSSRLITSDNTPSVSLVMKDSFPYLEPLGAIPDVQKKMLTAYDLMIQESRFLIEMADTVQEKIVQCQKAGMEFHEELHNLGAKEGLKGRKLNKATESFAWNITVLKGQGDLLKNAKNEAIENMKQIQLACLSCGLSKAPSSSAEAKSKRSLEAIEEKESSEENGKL
Chain of UniProt O00233 (O00233 whole entry, looked up): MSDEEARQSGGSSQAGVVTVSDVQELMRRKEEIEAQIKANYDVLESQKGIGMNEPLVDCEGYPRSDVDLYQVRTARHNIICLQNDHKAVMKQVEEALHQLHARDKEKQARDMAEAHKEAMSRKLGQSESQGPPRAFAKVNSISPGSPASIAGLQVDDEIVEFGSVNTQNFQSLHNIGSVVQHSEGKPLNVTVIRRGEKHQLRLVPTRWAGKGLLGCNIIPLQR
Chain of UniProt P43686 (P43686 whole entry, looked up): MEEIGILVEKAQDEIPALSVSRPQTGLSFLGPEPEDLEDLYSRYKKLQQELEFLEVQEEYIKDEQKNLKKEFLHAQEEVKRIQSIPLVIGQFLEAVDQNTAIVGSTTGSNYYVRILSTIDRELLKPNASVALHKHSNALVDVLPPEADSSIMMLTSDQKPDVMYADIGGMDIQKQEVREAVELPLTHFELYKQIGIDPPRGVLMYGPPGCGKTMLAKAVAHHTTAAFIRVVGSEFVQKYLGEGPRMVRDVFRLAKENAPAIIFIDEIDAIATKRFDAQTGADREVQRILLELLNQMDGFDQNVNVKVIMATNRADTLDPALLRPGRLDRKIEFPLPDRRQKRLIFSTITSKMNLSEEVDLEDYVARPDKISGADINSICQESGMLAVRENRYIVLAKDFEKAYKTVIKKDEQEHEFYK
Chain of UniProt Q8IZL8 (Q8IZL8 whole entry, looked up): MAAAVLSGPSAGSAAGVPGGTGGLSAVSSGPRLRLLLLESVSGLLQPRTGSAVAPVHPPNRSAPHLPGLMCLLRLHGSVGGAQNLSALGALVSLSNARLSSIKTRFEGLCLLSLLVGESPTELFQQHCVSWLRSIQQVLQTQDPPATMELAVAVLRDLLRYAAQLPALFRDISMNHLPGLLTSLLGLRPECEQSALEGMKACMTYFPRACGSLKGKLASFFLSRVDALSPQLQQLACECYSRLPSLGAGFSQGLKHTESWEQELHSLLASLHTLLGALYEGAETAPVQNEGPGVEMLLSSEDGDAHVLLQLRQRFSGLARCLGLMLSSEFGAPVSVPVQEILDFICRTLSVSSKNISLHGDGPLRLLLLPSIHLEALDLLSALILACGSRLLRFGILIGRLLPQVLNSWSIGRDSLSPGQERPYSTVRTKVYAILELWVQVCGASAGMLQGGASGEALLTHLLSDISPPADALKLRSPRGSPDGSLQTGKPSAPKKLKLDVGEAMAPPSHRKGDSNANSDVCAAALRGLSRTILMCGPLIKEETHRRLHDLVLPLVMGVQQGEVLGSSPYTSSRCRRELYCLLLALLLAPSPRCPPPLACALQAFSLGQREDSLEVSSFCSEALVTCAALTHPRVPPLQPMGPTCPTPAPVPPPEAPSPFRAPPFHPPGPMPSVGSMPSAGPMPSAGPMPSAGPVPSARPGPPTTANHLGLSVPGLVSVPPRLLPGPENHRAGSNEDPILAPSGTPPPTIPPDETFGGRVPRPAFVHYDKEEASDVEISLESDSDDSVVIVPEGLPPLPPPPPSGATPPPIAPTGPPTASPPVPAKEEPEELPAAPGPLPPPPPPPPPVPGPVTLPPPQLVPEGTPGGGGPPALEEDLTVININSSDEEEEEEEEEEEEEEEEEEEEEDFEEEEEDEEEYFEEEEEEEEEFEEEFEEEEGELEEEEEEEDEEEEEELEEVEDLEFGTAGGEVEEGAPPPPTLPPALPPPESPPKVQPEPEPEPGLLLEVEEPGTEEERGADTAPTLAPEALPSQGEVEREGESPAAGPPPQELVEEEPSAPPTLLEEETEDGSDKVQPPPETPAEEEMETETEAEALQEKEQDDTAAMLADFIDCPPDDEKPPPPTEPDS
Chain of UniProt Q9H3S7 (Q9H3S7 whole entry, looked up): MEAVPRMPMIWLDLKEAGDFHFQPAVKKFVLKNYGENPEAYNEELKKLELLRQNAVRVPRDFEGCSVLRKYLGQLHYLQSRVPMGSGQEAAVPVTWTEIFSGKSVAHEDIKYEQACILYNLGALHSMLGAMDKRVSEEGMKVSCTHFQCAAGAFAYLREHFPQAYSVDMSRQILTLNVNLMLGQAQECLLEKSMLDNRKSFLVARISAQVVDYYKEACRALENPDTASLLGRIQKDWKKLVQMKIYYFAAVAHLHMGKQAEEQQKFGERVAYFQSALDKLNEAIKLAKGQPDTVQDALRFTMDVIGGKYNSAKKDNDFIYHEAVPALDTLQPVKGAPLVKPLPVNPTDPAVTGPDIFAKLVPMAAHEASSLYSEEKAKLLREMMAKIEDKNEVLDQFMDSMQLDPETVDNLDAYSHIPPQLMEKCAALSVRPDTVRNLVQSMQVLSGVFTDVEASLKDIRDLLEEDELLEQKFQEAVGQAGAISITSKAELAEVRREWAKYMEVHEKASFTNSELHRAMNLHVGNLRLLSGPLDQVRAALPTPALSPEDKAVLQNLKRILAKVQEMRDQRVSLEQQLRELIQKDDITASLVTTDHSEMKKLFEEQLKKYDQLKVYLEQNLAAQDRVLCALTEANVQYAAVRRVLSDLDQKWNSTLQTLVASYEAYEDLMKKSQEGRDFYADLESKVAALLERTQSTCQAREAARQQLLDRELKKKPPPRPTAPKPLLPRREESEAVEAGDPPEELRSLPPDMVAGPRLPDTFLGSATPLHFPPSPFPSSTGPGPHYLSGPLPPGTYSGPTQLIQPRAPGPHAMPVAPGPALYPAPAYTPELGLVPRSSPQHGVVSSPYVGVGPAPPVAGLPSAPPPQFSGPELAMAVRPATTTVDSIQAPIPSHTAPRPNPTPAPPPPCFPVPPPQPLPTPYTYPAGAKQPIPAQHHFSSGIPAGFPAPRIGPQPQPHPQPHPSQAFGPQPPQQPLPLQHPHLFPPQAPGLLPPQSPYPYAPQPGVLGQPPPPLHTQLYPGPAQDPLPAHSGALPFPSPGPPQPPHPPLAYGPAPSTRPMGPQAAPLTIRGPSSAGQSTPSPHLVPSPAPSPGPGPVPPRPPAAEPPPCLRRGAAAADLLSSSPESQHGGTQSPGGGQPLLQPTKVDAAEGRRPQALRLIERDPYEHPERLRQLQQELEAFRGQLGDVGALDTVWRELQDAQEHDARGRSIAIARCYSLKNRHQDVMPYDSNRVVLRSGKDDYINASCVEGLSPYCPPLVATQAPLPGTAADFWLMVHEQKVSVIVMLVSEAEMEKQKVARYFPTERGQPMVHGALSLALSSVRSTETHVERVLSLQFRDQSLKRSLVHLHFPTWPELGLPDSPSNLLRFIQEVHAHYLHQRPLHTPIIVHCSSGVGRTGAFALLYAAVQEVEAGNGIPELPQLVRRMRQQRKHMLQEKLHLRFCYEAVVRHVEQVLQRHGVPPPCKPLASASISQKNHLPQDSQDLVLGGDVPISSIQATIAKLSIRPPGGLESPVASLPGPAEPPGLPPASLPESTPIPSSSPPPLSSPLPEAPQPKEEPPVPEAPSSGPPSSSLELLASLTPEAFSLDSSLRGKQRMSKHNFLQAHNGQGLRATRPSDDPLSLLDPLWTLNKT
Chain of UniProt Q8N165 (Q8N165 whole entry, looked up): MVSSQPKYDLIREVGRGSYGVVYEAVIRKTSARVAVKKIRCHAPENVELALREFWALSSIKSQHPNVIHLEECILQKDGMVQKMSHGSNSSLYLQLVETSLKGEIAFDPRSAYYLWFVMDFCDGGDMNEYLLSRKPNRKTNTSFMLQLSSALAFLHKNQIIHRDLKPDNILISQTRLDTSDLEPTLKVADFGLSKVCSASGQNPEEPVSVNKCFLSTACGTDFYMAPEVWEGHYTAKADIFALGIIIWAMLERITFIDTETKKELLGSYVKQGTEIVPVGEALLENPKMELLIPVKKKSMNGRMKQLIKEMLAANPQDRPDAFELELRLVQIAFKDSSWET
Chain of UniProt Q96A00 (Q96A00 whole entry, looked up): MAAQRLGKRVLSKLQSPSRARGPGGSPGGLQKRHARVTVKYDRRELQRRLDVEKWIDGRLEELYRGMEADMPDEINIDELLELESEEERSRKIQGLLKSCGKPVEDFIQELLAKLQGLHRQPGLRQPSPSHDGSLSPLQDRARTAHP

| Target | log2 fold change |
| --- | --- |
| PELP1 (UniProt Q8IZL8) | 0.004 (inactive) |
| PDE2A (UniProt O00408) | -0.067 (inactive) |
| PSMD1 (UniProt Q99460) | 0.048 (inactive) |
| POGLUT1 (UniProt Q8NBL1) | 0.087 (inactive) |
| PTP4A2 (UniProt Q12974) | 0.154 (inactive) |
| PNN (UniProt Q9H307) | -0.08 (inactive) |
| PRPF40A (UniProt O75400) | -0.034 (inactive) |
| PIKFYVE (UniProt Q9Y2I7) | -0.061 (inactive) |
| PCYT1A (UniProt P49585) | 0.003 (inactive) |
| PRPF4B (UniProt Q13523) | 0.082 (inactive) |
| PNPLA2 (UniProt Q96AD5) | -0.395 (active) |
| PARP1 (UniProt P09874) | -0.126 (inactive) |
| PDIK1L (UniProt Q8N165) | 0.039 (inactive) |
| PTPN23 (UniProt Q9H3S7) | 0.018 (inactive) |
| PPP1R14A (UniProt Q96A00) | 0.319 (inactive) |
| PIK3R1 (UniProt P27986) | -0.079 (inactive) |
| PKM isoform 2 (UniProt P14618) | 0.016 (inactive) |

| Target | log2 fold change |
| --- | --- |
| PSMC4 (UniProt P43686) | -0.02 (inactive) |
| PHAX (UniProt Q9H814) | 0.017 (inactive) |
| POLR2K (UniProt P53803) | 0.029 (inactive) |
| PLSCR1 (UniProt O15162) | -0.619 (active) |
| PSMD9 (UniProt O00233) | 0.016 (inactive) |
| PIK3CD (UniProt O00329) | -0.029 (inactive) |
| PTGES3 (UniProt Q15185) | 0.015 (inactive) |
| POLR2C (UniProt P19387) | 0.034 (inactive) |
| PHKG2 (UniProt P15735) | 0.018 (inactive) |
| QRICH1 (UniProt Q2TAL8) | 0.006 (inactive) |
| PSMD3 (UniProt O43242) | 0.013 (inactive) |
| PKN2 (UniProt Q16513) | -0.028 (inactive) |
| PRKAB2 (UniProt O43741) | 0.143 (inactive) |
| PLCL1 (UniProt Q15111) | -0.162 (inactive) |
| PCBP1 (UniProt Q15365) | 0.028 (inactive) |
| PRMT8 (UniProt Q9NR22) | 0.13 (inactive) |
